Data on 40 molecules can be found in PubChem BioAssay (Tox21).

Results filed as inconclusive are left out. A number with no mark means an inactive call. Active and inactive are the calls of the source. Calls follow the shape of the full dose curve.
% is scaled to controls: 0 for no effect and ±100 for the full control effect; potency is read from the fitted curve at half-maximal effect.

5-hydroxytryptamine receptor 2A (Homo sapiens), sequence (P28223 whole entry, looked up): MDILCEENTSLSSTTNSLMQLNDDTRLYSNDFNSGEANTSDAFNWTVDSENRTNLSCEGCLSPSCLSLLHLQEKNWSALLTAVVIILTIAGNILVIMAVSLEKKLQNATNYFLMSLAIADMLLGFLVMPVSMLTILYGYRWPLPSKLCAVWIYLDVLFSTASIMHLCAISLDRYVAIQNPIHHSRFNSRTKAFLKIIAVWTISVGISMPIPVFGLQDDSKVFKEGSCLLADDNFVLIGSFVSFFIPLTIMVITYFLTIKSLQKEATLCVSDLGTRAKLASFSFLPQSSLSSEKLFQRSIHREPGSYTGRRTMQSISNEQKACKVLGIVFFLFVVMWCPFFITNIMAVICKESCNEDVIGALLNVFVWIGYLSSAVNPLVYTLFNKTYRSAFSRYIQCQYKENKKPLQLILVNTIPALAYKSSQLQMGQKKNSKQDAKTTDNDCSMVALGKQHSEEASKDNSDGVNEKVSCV

This experiment deals with 5-hydroxytryptamine receptor 2A (Homo sapiens) (UniProt P28223). The experiment in a line: 5-hydroxytryptamine receptor 2A (HTR2A) small molecule antagonists, cell-based qHTS assay (AID 1963586). Also: nearly all actives have a fitted effect of over 45% in size. Conditions: HTR2A-CHO cells, DOI-induced calcium flux, fluorescence; series mostly up to 61.5 µM; activity, negative = inhibition: at the top concentration. An excerpt:
National Center for Advancing Translational Sciences [NCATS]
Division of Preclinical Innovation [DPI]
U.S. Environmental Protection Agency [EPA]
National Institutes of Environmental Health Sciences [NIEHS]
National Toxicology Program [NTP]
U.S. Food and Drug Administration [FDA]
The HTR2A receptor is a subtype of the 5-HT2 receptor that belongs to the serotonin receptor family and is a G protein-coupled receptor (GPCR). The HTR2A-CHO cell line stably expressing human 5-hydroxytryptamine receptor 2A (HTR2A) can be used for screening antagonists of interactions between 5-HT2 and its ligands. The HTR2A-CHO calcium flux assay is a homogeneous fluorescence-based assay for detecting the intracellular calcium level using FDSS kinetic plate reader system.
Tox21 Assay Protocol Summary:
HTR2A-CHO cells were dispensed at 2000 cells/3uL/well in 1536-well black-clear bottom plates using a Multidrop Dispenser. After the assay plates were incubated at a 37 C/5% CO2 incubator for 18 h, 3 uL of Dye Loading Buffer was transferred to the assay plate by a Flying Reagent Dispenser. The assay plates were incubated at 37 C for 1h. For antagonist mode, 23 nL of compounds dissolved in DMSO, positive controls or DMSO only was transferred to the assay plate by a pin tool. After 5 min incubation at room temperature, 1.5 uL of 4-Iodo-2,5-dimethoxy-alpha-methylbenzeneethanamine hydrochloride (DOI) at 4nM was added to each well. The fluorescence intensity in the plates was measured using FDSS 7000EX kinetic plate reader for 3 min at 1 sec intervals.
For `CCc1cccc(CC)c1NC(=O)C(=O)O`, the “activity, negative = inhibition” value is -8.61%. `C=C1C[C@H]2[C@@H]3C=C(C)C4=CC(=O)CC[C@]4(C)[C@H]3CC[C@]2(C)[C@@]1(OC(C)=O)C(C)=O`: the Potency entry was “inactive”. For the molecule `CC(C[N+](C)(C)C)OC(N)=O` (stereo not given), the “activity, negative = inhibition” value is 53.9% [at 28.5 µM].

Consider `NC(=O)C1CO1` (stereo not given), for which the “activity, negative = inhibition” value was 1.35%. On the same count and under the same terms, to `CCN(CC)CC(=O)Oc1ccc(NC(C)=O)cc1` belongs -3.35% [at 28.5 µM]; to `CCOC(=O)OC(=O)OCC`, -12.9%.

In the case of `CCO[Si](C)(OCC)OCC`, the “activity, negative = inhibition” value is 3.05%. For `CC1(C)[C@H]2CC[C@](C)(C2)[C@H]1O`, the “activity, negative = inhibition” value is 15.2%. `OCC(O)CN1CCN(c2ccccc2)CC1` (stereo not given): the “activity, negative = inhibition” value was -10.4% [at 28.5 µM]. As for `O=C1c2c(O)ccc(Nc3ccc(CCO)cc3)c2C(=O)c2c([N+](=O)[O-])ccc(O)c21`, the “activity, negative = inhibition” value is -12.8%. On the same count and under the same terms, to `CCOC(=O)c1ccc(OCCN2C[C@H](O)[C@@H](O)[C@H](O)[C@H]2CO)cc1` belongs 46.2% [at 28.5 µM].

Consider `CC(C)(C)c1cc(C(C)(C)C)c(O)c(C(C)(C)C)c1`, for which the Potency result is “inactive”.

For `NC[C@H](O)c1ccc(O)c(O)c1`, the “activity, negative = inhibition” value was -13.7%. Take `O=S(=O)(O)c1ccccc1O`: the “activity, negative = inhibition” value is 13.7%. Still for that read-out and setting: the same measure for `CCCC/C=C\CCCCCCCCCC=O`: 7.32%; for `Cc1ncsc1CCO`: -1.72%.

Take `CC(=O)/C=C/C1C(C)=CCCC1(C)C` (stereo not given): the “activity, negative = inhibition” value was 70.8%. As to `N[C@H]1C(O)O[C@H](CO)[C@@H](O)[C@@H]1O` (stereo not given in full), the “activity, negative = inhibition” value was 8.82% [at 28.5 µM].

With `Fc1c(F)c(F)c(Br)c(F)c1F`, the “activity, negative = inhibition” value is -7.21%. On to `CCCCC(CC)COP(=O)(OCC(CC)CCCC)OCC(CC)CCCC` (stereo not given), for which the Potency entry is “inactive”. For the molecule `C=C(c1ccc(C(=O)O)cc1)c1cc2c(cc1C)C(C)(C)CCC2(C)C`, the “activity, negative = inhibition” value was -26.6%.

`CCCOCCOCCOCCO`: the “activity, negative = inhibition” value is -0.603%. On to `C=C[C@H]1CN2CC[C@H]1C[C@H]2[C@H](O)c1ccnc2ccc(OC)cc12`, for which the “activity, negative = inhibition” value was -6.96% [at 28.5 µM]. As to `CC1COc2ccccc2N1` (stereo not given), the “activity, negative = inhibition” value is 2.17%. For `COc1cc(CCC(C)=O)ccc1O`, the Potency was 3.75 µM (active). Regarding `Nc1cccc2c1CN(C1CCC(=O)NC1=O)C2=O` (stereo not given), the “activity, negative = inhibition” value is 105% [at 28.5 µM]. The same measure, in the same setting: to `O=c1[nH]cnc2c1ncn2[C@@H]1O[C@H](CO)[C@@H](O)[C@H]1O` belongs 26.8% [at 28.5 µM]; to `CCCC(=O)CC`, -42.4%. Turning to `NC1CCCCC1N` (stereo not given), the Potency result is “inactive”.

For `C=C(C)C(=O)OCCC[Si](Cl)(Cl)Cl`, the “activity, negative = inhibition” value was -1.25%. Turning to `C=CC(C)(CCC=C(C)C)OC(=O)CC` (stereo not given), the “activity, negative = inhibition” value is 8.33%. On to `CN(C)CCCN(C)CCCN(C)C`, for which the “activity, negative = inhibition” value is 9.29%.

As for `NNC(=O)c1cccc(C(=O)NN)c1`, the “activity, negative = inhibition” value was -15.1%. The same measure, in the same setting: the same measure for `O=Cc1cc2ccccc2o1`: 1.62%. Turning to `CC(C)(C)C1CCCCC1O` (stereo not given), the “activity, negative = inhibition” value was 0.119%.

Regarding `CCCCCCCCc1ccc(Nc2ccc(CCCCCCCC)cc2)cc1`, the “activity, negative = inhibition” value was 11.5% [at 28.5 µM]. For `O=C(O)CCC(=O)Nc1ccc(S(=O)(=O)Nc2nccs2)cc1`, the “activity, negative = inhibition” value is 5.19% [at 28.5 µM]. For `CC1(C)O[C@H]2CC(=O)OC[C@]23[C@H]2CC[C@@]4(C)[C@H](c5ccoc5)OC(=O)[C@H]5O[C@]54[C@]2(C)C(=O)C[C@@H]13`, the “activity, negative = inhibition” value was 5% [at 28.5 µM].

Consider `Cc1ccc(S(=O)(=O)O)c(C)c1`, for which the “activity, negative = inhibition” value was -13.3%. On to `CCCc1c2oc(C(=O)O)cc(=O)c2cc2c(=O)cc(C(=O)O)n(CC)c12`, for which the “activity, negative = inhibition” value is 22.6% [at 28.5 µM].
